Four molecules from PubChem BioAssay (NCATS) can be followed below.

Experiment [1] is described as follows: Cell Viability - HepG2 (AID 433; calls by dose curve;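 note: potency is the fitted concentration of half-maximal effect; cells exposed to compound for 40 hours; potency for ATP loss meaning cytotoxicity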). The note with it: qHTS. A digest of the protocol:
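HepG2 hepatocellular carcinoma cells (1500/well) were treated with compounds for 40 h at 37 °C in complete medium; intracellular ATP was read by CellTiter-Glo luminescence. Data were normalized to DMSO and 100 uM tamoxifen, and AC50 came from Hill fits.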

Experiment [2] can be described thus: Cell Viability - SH-SY5Y (AID 544).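 Note: cells exposed to compound for 40 hours; nearly all actives have a fitted effect of over 55% in size.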 The note with it: SH-SY5Y neuroblastoma cell viability; viability change, negative = cytotoxic: at 92.2 µM (top of the series). Summed up: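 Cytotoxicity measured via ATP-dependent luciferase luminescence (CellTiter-Glo) following 40 h, 37 °C exposure of 1500 SH-SY5Y cells per well. Concentration-response data were fitted with the standard Hill equation to give AC50.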

Experiment [3] can be described thus: Cell Viability - Mesenchymal (AID 546).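 Note: cells exposed to compound for 40 hours before reading.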 The note with it: mesenchymal cells viability, qHTS; series mostly up to 91.7 µM. A digest of the protocol: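 In this qHTS cytotoxicity format, glomerulus-derived human mesenchymal kidney cells received compound for 40 hr, then luciferase-based ATP quantitation. Concentration-response data were fitted with the Hill equation.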
(In general: Quantitative high-throughput screening tests each substance at several concentrations.)

Experiment [4] is described as follows: Cellular Toxicity (caspase-3) HepG2 (AID 654).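 Note: cells exposed to compound for 16 hours before reading; 0% = DMSO alone and 100% = caspase signal from 100 µM tamoxifen.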 The note with it: HepG2 caspase-3 activation, luminescence, 0% = DMSO only, 100% = tamoxifen; series mostly up to 92.2 µM. A digest of the protocol:
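Caspase 3/7 activation is measured as a luminescence increase (aminoluciferin substrate) after 16 h compound exposure of human hepatocarcinoma HepG2 cells. AC50 values are Hill fits, scaled between DMSO baseline and 100 uM tamoxifen stimulation.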

A short description of experiment [5]: Cellular Toxicity (caspase-3) HUV-EC-C (AID 656). The note with it: HUV-EC-C cells, caspase-3 activation (apoptosis), vehicle = 0, 100 µM tamoxifen = 100%; series mostly up to 92.2 µM. Summed up:
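HUV-EC-C endothelial cells, 1000/well, were pre-incubated 5 hr at 37°C, then exposed to compounds for 16 hr at 37°C. Caspase-Glo 3/7 luminescence was read after 20 min at room temperature. AC50 came from Hill fits, normalized to DMSO and 100 uM tamoxifen.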

Experiment [6] can be described thus: Cellular Toxicity (caspase-3) Mesangial (AID 660).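 Note: combined caspase 3 and 7 activity read by Caspase-Glo luminescence; cells exposed to compound for 16 h before the caspase read.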 The note with it: mesangial cells, normalized: DMSO 0%, 100 µM tamoxifen 100%; series mostly up to 91.7 µM. Summed up: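 Caspase 3/7 activation measured by Caspase-Glo 3/7 luminescence (20 min, room temperature) following 16 h exposure of mesangial cells (1000/well); AC50 from Hill-equation fit, normalized to DMSO and 100 uM tamoxifen.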

A short description of experiment [7]: Cellular Toxicity (caspase-3) SK-N-SH (AID 661).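 Note: 0% = DMSO basal and 100% = 10 µM staurosporine.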 The note with it: SK-N-SH caspase-3 activation, qHTS; series mostly up to 91.7 µM. Summed up: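 Caspase 3/7 activation was read by luminogenic substrate cleavage after 16 hour treatment of SK-N-SH cells. Signal was scaled between DMSO and 10 uM staurosporine, and concentration-response data were fitted with the Hill equation for AC50.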

The nature of experiment [8]: Cellular Toxicity (caspase-3) Hek293 (AID 664).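 Note: cells exposed to compound for 16 h at 37 °C before readout.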 The note with it: HEK293 caspase-3 activation, DMSO = 0%, 100 µM tamoxifen = 100%; at 92.2 µM (top of the series). A digest of the protocol: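 Concentration-response qHTS: caspase 3/7 activation measured by luminescent aminoluciferin substrate cleavage after 16 h compound exposure of Hek 293 cells. AC50 from Hill equation, with DMSO as basal and 100 uM tamoxifen as 100%.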

Experiment [9] can be described thus: Cellular Toxicity (caspase-3) NIH 3T3 (AID 666).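 Note: caspase signal read after 16 h compound exposure.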 The note with it: NIH 3T3 caspase-3 activation, apoptosis/toxicity; series mostly up to 92.2 µM. Summed up:
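Caspase-Glo 3/7 luminescence reported caspase activation in 1000 NIH 3T3 cells/well after 16 h compound exposure at 37 C. DMSO set basal and 100 uM tamoxifen set 100% stimulation; concentration-response modeled with the Hill equation for AC50.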

Experiment [10] is described as follows: Cell Viability - LYMP2-023 (AID 975).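 Note: cellular ATP measured by luciferase luminescence as viability proxy; cells exposed to compound for 24 hours at 37 °C; plate controls were DMSO only for no effect and 92 µM tetraoctylammonium bromide control for full effect; nearly all actives have a fitted effect of over 55% in size.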 The note with it: LYMP2-023 lymphoblastoid cell viability; series mostly up to 92.2 µM. A digest of the protocol: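 Intracellular ATP, read by CellTiter-Glo luminescence, reports viability after 24 hr compound exposure at 37 C. 2500 lymphoblastoid cells/well (LYMP2-023) seeded 5 hr beforehand; Hill fits give AC50; positive control tetraoctylammonium bromide.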

Experiment [11] in a line: Cell Viability - LYMP2-026 (AID 989). Note: % is set by controls: 0 for no effect and ±100 for the full control effect; nearly all actives have a fitted effect of over 50% in size. The note with it: LYMP2-026 lymphoblastoid cell viability, qHTS; series mostly up to 92.2 µM. Summed up:
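Cytotoxicity read as ATP-dependent luminescence (CellTiter-Glo, 30 min room temperature) after 24 h compound treatment at 37 C. LYMP2-026 lymphoblastoid line seeded at 2500 cells/well; AC50 derived by standard Hill equation.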

Experiment [12] concerns the target Voltage-gated inwardly rectifying potassium channel KCNH2 (Homo sapiens) (UniProt Q12809). As to the kind of experiment: qHTS Assay for Small Molecule Inhibitors of the Human hERG Channel Activity (AID 588834).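 Note: top concentration of the series differs between compounds; % is set by controls: 0 for no effect and ±100 for the full control effect; lower thallium flux fluorescence means stronger hERG block; nearly all actives have a fitted effect of over 50% in size.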 The note with it: U2OS BacMam hERG, FluxOR thallium flux fluorescence; series mostly up to 92.2 µM. A digest of the protocol: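 In hERG-transduced U2OS cells, dye-loaded for 1 hr at room temperature in dark, test compounds incubated 10 min at 37 °C before thallium stimulation. AC50 values derived by Hill modelling of concentration-response.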

Experiment [13] is described as follows: qHTS assay for small molecule activators of the p53 signaling pathway (AID 651743; active = well fitted activation curve with a large enough effect in the signal ratio, not every such curve was filed as active; the % refers to the signal ratio; note: % of control where 0% means no effect). The note with it: HCT-116 p53RE-bla, beta-lactamase FRET ratio, 16 h; activation: hits give high values. Summed up:
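Agonist-mode quantitative HTS in HCT-116 cells carrying a p53-response-element beta-lactamase reporter; 16 h compound treatment at 37 C, then FRET substrate loading for 2 h at room temperature and fluorescence read.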

Experiment [14] can be described thus: qHTS assay for small molecule disruptors of the mitochondrial membrane potential - 1 hr assay (AID 651754; calls by dose curve; note: nearly all actives have a fitted effect of over 35% in size; note: potency is the fitted concentration of half-maximal effect). The note with it: series mostly up to 92.2 µM. A digest of the protocol:
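Mitochondrial potential in living HepG2 cells after 1 hr compound treatment at 37C was read with Mito-MPS dye added for a further 30 min. Red aggregate and green monomer fluorescence were measured; loss of potential leaves dye as cytoplasmic monomers.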

The target of experiment [15] is Nuclear receptor ROR-gamma (Homo sapiens) (UniProt P51449). Description: qHTS assay for small molecule antagonists of the retinoid-related orphan receptor gamma (ROR-gamma) signaling pathway (AID 651802). Note: nearly all actives have a fitted effect of over 60% in size. Note: potency is the fitted concentration of half-maximal effect. The note with it: ROR-gamma antagonist cell reporter assay; series mostly up to 92.2 µM. A digest of the protocol: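 Luminescence (One-Glo, 30 min RT) measured 16 h after compound addition and doxycycline induction at 37C. Reporter: RORE-luciferase under TET-inducible ROR-gamma in CHO cells.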

A short description of experiment [16]: qHTS assay for small molecule agonists of the antioxidant response element (ARE) signaling pathway measured by Nrf2-dependant transcriptional activity - cell viability counter screen (AID 720653; active = well fitted curve in the direction sought with a large enough effect in the repeat runs; an effect the other way counts as inactive or inconclusive; note: % is set by controls: 0 for no effect and ±100 for the full control effect). The note with it: ARE-bla HepG2 viability, CellTiter-Glo ATP luminescence, 16 h; hits give low values. A digest of the protocol:
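ARE-bla HepG2 cells (2,000/well) rested 5 hrs at 37C/5% CO2, then exposed to compounds in DMSO for 16 hrs. Viability was read in the same wells as intracellular ATP by luminescence, 30 min at room temperature after reagent addition.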

A short description of experiment [17]: Cell Viability - LYMP2-014 (AID 983).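 Note: plate controls were DMSO only for no effect and 92 µM tetraoctylammonium bromide for full effect; nearly all actives have a fitted effect of over 50% in size.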 The note with it: LYMP2-014 lymphoblastoid cells, viability qHTS; series mostly up to 92.2 µM. A digest of the protocol: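 Intracellular ATP loss, read by luciferase luminescence, measures acute cytotoxicity after 24 h compound exposure of lymphoblastoid LYMP2-014 cells (2500/well, 37 C). Concentration-response data fitted to the Hill equation for AC50.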

Experiment [18] has as its target Vitamin D3 receptor (Homo sapiens) (UniProt P11473). Description: qHTS assay for small molecule antagonists of vitamin D receptor signaling (AID 588541; calls by dose curve;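 note: receptor activated by calcitriol during compound treatment; % is set by controls: 0 for no effect and ±100 for the full control effect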). The note with it: HEK293T VDR-UAS-bla, beta-lactamase ratio, antagonist mode; series mostly up to 76.7 µM. Summed up: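 VDR-UAS-bla HEK293T cells (2000/well, 2% charcoal-stripped FBS) were treated with titrated compounds plus 1-alpha,25-dihydroxyvitamin D3 (50 nM or 3 nM final) for 16 h at 37 C. CCF4 beta-lactamase fluorescence was read; Hill fits gave IC50.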

Experiment [19] has the same target. Description: qHTS assay for small molecule agonists of vitamin D receptor signaling (AID 588543; calls by dose curve;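 note: 0% = DMSO basal and 100% = reference agonist control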). The note with it: HEK293T VDR-UAS-bla, beta-lactamase ratio, 16 h; series mostly up to 76.8 µM. Summed up:
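GeneBLAzer VDR-UAS-bla HEK293T cells in 2% charcoal-stripped FBS medium were dosed with compound titrations for 16 h at 37 °C; CCF4 β-lactamase readout (405 nm ex, 460/530 nm em). EC50 and efficacy from Hill fits, normalized to 50 nM calcitriol (100%) and DMSO (0%).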

Experiment [20] concerns the target Peroxisome proliferator-activated receptor delta (Homo sapiens) (UniProt Q03181). As to the kind of experiment: qHTS assay for small molecule agonists of peroxisome proliferator-activated receptor delta signaling (AID 588534; calls by dose curve;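 note: 0% = DMSO basal wells and 100% = positive control agonist at 10 µM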). The note with it: HEK293T PPARdelta-UAS-bla, beta-lactamase ratio, 18 h; series mostly up to 76.7 µM. Summed up: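 Agonist-mode beta-lactamase reporter readout (CCF4 dye, 2 h at RT) after 18 h at 37 °C exposure to a titration; Hill-equation fitting gave EC50 and maximal response.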

Unmarked numbers belong to inactive results. Inconclusive results are not listed. The source made the active and inactive calls. Unless noted, calls come from the whole dose curve; as a rule, active = well fitted curve in the direction sought with a large enough effect; inconclusive = small, poorly fitted or top-dose-only effect, or another doubt; inactive = no such curve, though single readings can be large; an effect the other way counts as inactive or inconclusive. A value given as a limit tells only on which side of the number the result lay.

Chain of Nuclear receptor ROR-gamma (Homo sapiens) (P51449 whole entry, looked up): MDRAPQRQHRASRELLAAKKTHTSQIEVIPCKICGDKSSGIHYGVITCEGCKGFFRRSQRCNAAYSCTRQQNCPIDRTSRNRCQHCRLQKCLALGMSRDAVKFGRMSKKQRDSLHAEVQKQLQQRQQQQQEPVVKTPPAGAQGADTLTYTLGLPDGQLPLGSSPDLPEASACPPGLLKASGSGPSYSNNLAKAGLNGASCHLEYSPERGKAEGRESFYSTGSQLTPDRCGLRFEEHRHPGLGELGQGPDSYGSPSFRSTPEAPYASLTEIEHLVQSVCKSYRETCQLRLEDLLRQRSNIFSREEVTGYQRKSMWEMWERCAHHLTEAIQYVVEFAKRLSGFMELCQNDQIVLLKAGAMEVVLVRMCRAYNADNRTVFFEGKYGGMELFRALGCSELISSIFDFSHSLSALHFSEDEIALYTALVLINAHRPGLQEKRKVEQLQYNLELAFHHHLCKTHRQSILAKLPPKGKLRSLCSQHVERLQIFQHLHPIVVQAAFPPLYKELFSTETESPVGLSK
Chain of Vitamin D3 receptor (Homo sapiens) (P11473 whole entry, looked up): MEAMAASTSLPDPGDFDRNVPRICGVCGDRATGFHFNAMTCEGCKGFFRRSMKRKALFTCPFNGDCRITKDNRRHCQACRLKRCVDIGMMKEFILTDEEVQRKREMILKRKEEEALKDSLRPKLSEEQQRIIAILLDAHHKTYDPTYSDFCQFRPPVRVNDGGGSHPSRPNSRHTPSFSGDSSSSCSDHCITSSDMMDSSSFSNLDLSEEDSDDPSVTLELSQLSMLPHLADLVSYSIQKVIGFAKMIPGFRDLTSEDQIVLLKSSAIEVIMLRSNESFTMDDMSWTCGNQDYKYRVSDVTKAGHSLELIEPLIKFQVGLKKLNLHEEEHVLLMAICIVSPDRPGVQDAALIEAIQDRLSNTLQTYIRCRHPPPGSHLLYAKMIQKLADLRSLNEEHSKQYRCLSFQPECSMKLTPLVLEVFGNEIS
Chain of Peroxisome proliferator-activated receptor delta (Homo sapiens) (Q03181 whole entry, looked up): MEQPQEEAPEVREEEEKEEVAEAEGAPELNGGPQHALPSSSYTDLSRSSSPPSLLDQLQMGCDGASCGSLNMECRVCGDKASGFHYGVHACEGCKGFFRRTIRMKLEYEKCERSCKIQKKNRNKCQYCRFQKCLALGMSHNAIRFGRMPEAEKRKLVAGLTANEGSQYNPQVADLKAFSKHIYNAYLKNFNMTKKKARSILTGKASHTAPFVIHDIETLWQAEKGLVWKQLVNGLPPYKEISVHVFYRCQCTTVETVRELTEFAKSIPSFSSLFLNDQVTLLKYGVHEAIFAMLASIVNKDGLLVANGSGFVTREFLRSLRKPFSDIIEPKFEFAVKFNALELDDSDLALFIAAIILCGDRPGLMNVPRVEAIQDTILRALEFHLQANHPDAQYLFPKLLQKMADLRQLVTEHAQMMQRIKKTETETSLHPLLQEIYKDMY
Chain of Voltage-gated inwardly rectifying potassium channel KCNH2 (Homo sapiens) (Q12809 whole entry, looked up): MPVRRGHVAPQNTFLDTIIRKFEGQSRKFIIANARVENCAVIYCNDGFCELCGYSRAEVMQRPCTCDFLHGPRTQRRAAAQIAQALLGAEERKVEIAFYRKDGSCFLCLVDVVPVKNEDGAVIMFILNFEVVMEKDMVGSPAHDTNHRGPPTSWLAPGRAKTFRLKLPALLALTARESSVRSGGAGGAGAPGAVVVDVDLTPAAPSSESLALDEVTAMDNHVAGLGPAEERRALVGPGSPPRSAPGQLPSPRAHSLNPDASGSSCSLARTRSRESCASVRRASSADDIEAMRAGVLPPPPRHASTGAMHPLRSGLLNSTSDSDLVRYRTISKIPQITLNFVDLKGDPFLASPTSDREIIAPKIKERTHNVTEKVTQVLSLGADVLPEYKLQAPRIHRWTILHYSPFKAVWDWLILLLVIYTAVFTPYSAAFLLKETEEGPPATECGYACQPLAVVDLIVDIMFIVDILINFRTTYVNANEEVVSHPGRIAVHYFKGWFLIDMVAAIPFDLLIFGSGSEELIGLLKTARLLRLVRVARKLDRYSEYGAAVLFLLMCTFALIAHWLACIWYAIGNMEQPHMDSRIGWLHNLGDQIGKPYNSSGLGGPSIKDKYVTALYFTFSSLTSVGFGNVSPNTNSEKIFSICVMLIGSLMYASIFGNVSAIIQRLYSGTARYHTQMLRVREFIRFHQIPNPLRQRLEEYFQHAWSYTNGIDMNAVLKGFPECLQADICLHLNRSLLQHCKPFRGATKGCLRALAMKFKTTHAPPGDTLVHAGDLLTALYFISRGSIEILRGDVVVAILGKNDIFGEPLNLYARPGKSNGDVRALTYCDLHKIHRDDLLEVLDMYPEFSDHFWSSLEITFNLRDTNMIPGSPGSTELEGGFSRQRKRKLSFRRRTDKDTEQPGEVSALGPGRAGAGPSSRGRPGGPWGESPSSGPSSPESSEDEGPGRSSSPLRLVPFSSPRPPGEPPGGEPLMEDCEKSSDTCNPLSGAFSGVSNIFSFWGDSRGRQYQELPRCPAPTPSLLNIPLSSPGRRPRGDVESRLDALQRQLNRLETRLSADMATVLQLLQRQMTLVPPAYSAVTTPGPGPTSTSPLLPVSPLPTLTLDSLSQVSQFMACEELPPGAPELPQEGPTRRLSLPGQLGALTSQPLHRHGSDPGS

On to `O=[N+]([O-])c1ccc(O)c([N+](=O)[O-])c1`, for which the values for the Potency in [1], in experiment [14] and in experiment [15] were more than 92 µM, 21.1 µM (active) and 6.68 µM (active), respectively. Besides, the Potency entry in experiment [2], in experiment [3], in experiment [7], in experiment [9], in experiment [10] and in [11] was “inactive” in each case. In addition, the Potency entry in [12] was “inactive”. In addition, the molecule was classed as inactive in experiment [4], in experiment [5] and in [6]. The caspase-3 activation in experiment [8] is -5.23%. For the same molecule, in [13], the activation is 9.63%. The max response in experiment [16] is -10%.

`c1ccc(OCC2CO2)cc1` (stereo not drawn): in experiment [1], the Potency was more than 92 µM. Moreover, the Potency entry in [2], in experiment [3], in [9], in [10], in [17] and in [11] was “inactive” throughout. Moreover, the Potency entry in experiment [14] and in experiment [15] was “inactive” throughout. Besides, the molecule was classed as inactive in experiment [4], in experiment [5], in [6], in experiment [18] and in [19]. In experiment [8], the caspase-3 activation was 0.633%. Also, the activation in experiment [13] is -2.65%.

In the case of `CC(C)CC(C)N` (stereo not drawn), the Potency entry in [2], in experiment [3], in experiment [7], in experiment [9], in [10] and in experiment [17] was “inactive” in each case. Moreover, the Potency result in experiment [11], in experiment [14] and in experiment [15] was “inactive” in each case. Also, the outcome in [4], in experiment [5], in [6] and in experiment [20] was inactive. In addition, the caspase-3 activation in experiment [8] was 1.99%. Moreover, the activation in experiment [13] is -1.88%. Also, the max response in [16] was 0.53%.

In the case of `c1ccc(P(c2ccccc2)c2ccccc2)cc1`, the Potency entry in experiment [2], in [3], in [7], in experiment [10], in [17] and in experiment [11] was “inactive” each time. The Potency result in [15] is “inactive”. Also, the molecule was called inactive in experiment [5], in [6], in experiment [20], in experiment [18] and in experiment [19]. Further, the caspase-3 activation in [8] is -0.936%. Besides, the activation in experiment [13] was -3.71%. Besides, in experiment [16], the max response is -10.4%.
